Results filed as inconclusive are left out. Active and inactive are the calls of the source. Unless noted, calls come from the whole dose curve; as a rule, active = well fitted curve in the direction sought with a large enough effect; inconclusive = small, poorly fitted or top-dose-only effect, or another doubt; inactive = no such curve, though single readings can be large; an effect the other way counts as inactive or inconclusive.

This note sets out measurements from PubChem BioAssay (NCATS).

Assay [1] can be described thus: qHTS Assay for Identification of Small Molecule Agonists for NFkB Signaling Pathway. (AID 624478).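 Note: compounds tested together with TNF alpha at its EC50 of 10 pM; 0% is about no effect.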 In short, it runs like this:
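Cells carrying an NFkB response element-driven beta-lactamase gene are co-treated with compound and 10 pM TNF alpha for 5 h, and reporter activity is then read as 460 and 530 nm fluorescence.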
For orientation: Quantitative high-throughput screening tests each substance at several concentrations.

Assay [2] can be described thus: qHTS Assay for Identification of Small Molecule Antagonists for NFkB Signaling Pathway. (AID 624479; calls by dose curve;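 note: pathway stimulated with TNF alpha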; note: potency is the fitted concentration of half-maximal effect).
Assay [3] can be described thus: Cell Proliferation Assay against the TMD8 Cell Line (AID 651645).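 Note: cells exposed to compound for 48 h before reading.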 The following applies: TMD8 DLBCL cell line proliferation/viability; at 46.1 µM (top of the series). In short, it runs like this: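 TMD8 cells, 500/well in RPMI with 5% FBS, dosed immediately and grown 48 h at 37 C, 5% CO2. CellTiter-Glo luminescence normalised to DMSO 100% and 9.2 uM bortezomib (final) 0%.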

Assay [4] can be described thus: Cell Proliferation Assay against the HBL1 Cell Line (AID 651646).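 Note: cells exposed to compound for 48 h before reading.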 The note with it: HBL1 DLBCL cells; at 46.1 µM (top of the series). The method in brief:
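500 log-phase HBL1 cells per well in phenol red-free RPMI with 5% FBS were treated with compounds for 48 h at 37 °C, 5% CO2. Viability was read by CellTiter-Glo luminescence, normalized to DMSO (100%) and 9.2 uM bortezomib final (0%).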

Assay [5] can be described thus: Cytotoxicity counterscreen for NFkB agonists and antagonists (AID 624476).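 Note: cells exposed to compound for 48 hours.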 Note: potency is the fitted concentration of half-maximal effect. In general terms: Counterscreens check selectivity or assay interference.
The nature of assay [6]: Cell Proliferation Assay against the TMD8 Cell Line (Caspase readout at 8 hrs) (AID 651713). Note: potency is the fitted concentration of half-maximal effect. In short, it runs like this:
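Percent activity derived from Caspase-Glo signal, DMSO set to 0% and bortezomib (9.2 uM final) to 100%. TMD8 cells were exposed to compound for 8 h in RPMI with 5% FBS.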

Assay [7] in a line: Cell Proliferation Assay against the TMD8 Cell Line (Caspase readout at 16 hrs) (AID 651712). Note: potency is the fitted concentration of half-maximal effect. The method in brief:
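TMD8 cells (500/well) in phenol-red-free RPMI with glutamine, 5% FBS, were exposed to compounds for 16 h at 37 °C. Caspase 3/7 activation was read by Caspase-Glo luminescence; percent activity normalised to DMSO (0%) and 9.2 uM bortezomib final (100%).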

Turning to `Clc1ccc2ncc(-c3cccc(NC4CNC4)n3)n2c1`, the call in assay [1] was inactive. In assay [2], the Potency was 6.68 µM (active). Further, the viability (% of control) in assay [3] is 1.46%. In addition, the viability, percent of control in assay [4] was 34.2%.
`C[C@@H](Oc1cc(-c2cnn(C3CCNCC3)c2)cnc1N)c1c(Cl)ccc(F)c1Cl`: the Potency entry in assay [5] was “inactive”. For the same compound, the result in assay [1] was inactive. Moreover, in assay [3], the viability (% of control) came to 2.18%. In addition, the viability, percent of control in assay [4] was -0.628%. Besides, in assay [6], the Potency is 26.4 µM (active).
For the compound `CCCCCN(CCC12CC3CC(CC(C3)C1)C2)C(=O)NCCCc1ccncc1`, the Potency was 23.5 µM (active) in assay [5], 21.1 µM (active) in assay [2] and 23.5 µM (active) in assay [6]. Besides, in assay [3], the viability (% of control) worked out at 1.96%. The viability, percent of control in assay [4] is 1.97%.
As to `CN1CCC(CNc2ccc3ncc(-c4cccc(OC(F)(F)F)c4)n3n2)CC1`, the Potency was 26.4 µM (active) in assay [5], 23.7 µM (active) in assay [2] and 23.5 µM (active) in assay [6]. Besides, in assay [1], the result was inactive. Besides, the viability, percent of control in assay [4] was determined as 3.91%.
For the compound `CS(=O)(=O)N1CCN(Cc2cc3nc(-c4cccc5[nH]ncc45)nc(N4CCOCC4)c3s2)CC1`, the call in assay [1] was inactive.
In the case of `C=CC(=O)Nc1cc2c(Nc3ccc(F)c(Cl)c3)ncnc2cc1C#CC(C)(C)N1CCN(C)CC1`, the figures for the Potency in assay [5], in assay [2] and in assay [6] were 7.43 µM (active), 4.73 µM (active) and 5.26 µM (active), respectively. Also, the viability (% of control) in assay [3] was -0.868%. In assay [4], the viability, percent of control came to 0.0807%.
For `C=CC(=O)Nc1cc2c(Nc3ccc(F)c(Cl)c3)ncnc2cc1OCCCN1CCOCC1`, in that order: 23.5 µM (active), 16.8 µM (active), 14.8 µM (active), 0.581% and 0.769%.
For the compound `Cc1nc2cnc3ccc(C#Cc4cccnc4)cc3c2n1-c1ccc(C(C)(C)C#N)cc1`, the Potency entry in assay [5] is “inactive”. For the same compound, the outcome in assay [1] was inactive. Besides, the viability, percent of control in assay [4] is 0.379%. Also, in assay [6], the Potency was 26.4 µM (active).
For the compound `Nc1ccccc1NC(=O)c1ccc(CNC(=O)OCc2cccnc2)cc1`, the Potency result in assay [5], in assay [2] and in assay [6] was “inactive” each time. For the same compound, the compound was called inactive in assay [1]. The viability, percent of control in assay [4] came out at 4.18%.
For the compound `C1=CCOCc2cc(ccc2OCCN2CCCC2)Nc2nccc(n2)-c2cccc(c2)OCC1`, in assay [1], the outcome was inactive.
As for `c1ccc2c(CCNc3ccc(Nc4ccncc4)cc3)c[nH]c2c1`, the Potency entry in assay [5] is “inactive”. The Potency in assay [2] was 10.6 µM (active); in assay [7], 23.5 µM (active). Also, the viability (% of control) in assay [3] is 3.66%. Also, the viability, percent of control in assay [4] was found to be 22.1%.
Turning to `O=C(c1ccc(Nc2nccc(-c3cc4ccccc4s3)n2)cc1)N1CCC(N2CCCC2)CC1`, the compound was called inactive in assay [1]. The Potency in assay [2] was 0.266 µM (active). Further, in assay [3], the viability (% of control) stood at 0.477%. Also, the viability, percent of control in assay [4] is 0.745%. Further, the Potency result in assay [7] is “inactive”.
With `COCCn1c2c([n+](Cc3cnccn3)c1C)C(=O)c1ccccc1C2=O`, in assay [5], the Potency was 0.0118 µM (active). In addition, in assay [1], the outcome was inactive. Moreover, the viability (% of control) in assay [3] was determined as 1.68%. The viability, percent of control in assay [4] is 1.98%. Moreover, the Potency entry in assay [7] was “inactive”.
For `C[C@@]12O[C@@H](C[C@]1(O)CO)n1c3ccccc3c3c4c(c5c6ccccc6n2c5c31)CNC4=O`, the Potency in assay [5] was 3.32 µM (active). In assay [1], the call was inactive. Moreover, the viability (% of control) in assay [3] was 1.51%. Besides, in assay [4], the viability, percent of control amounted to 3.21%.
`COc1ccc(CC2SC(=O)NC2=O)cc1C(=O)NCc1ccc(C(F)(F)F)cc1` (stereo unspecified): the Potency entry in assay [5], in assay [2] and in assay [6] was “inactive” throughout. For the same compound, the compound was called inactive in assay [1]. In assay [4], the viability, percent of control came to 66%.
Consider `Cc1cn(-c2cc(NC(=O)c3ccc(C)c(Nc4nccc(-c5cccnc5)n4)c3)cc(C(F)(F)F)c2)cn1`, for which the Potency in assay [5] is 9.35 µM (active); in assay [2], 2.11 µM (active). Also, the call in assay [1] was inactive. In assay [4], the viability, percent of control worked out at 14.5%. In assay [6], the Potency result was “inactive”.
On to `CCCCc1nc2cc(C=CC(=O)NO)ccc2n1CCN(CC)CC`, for which the Potency is 14.8 µM (active) in assay [5] and 0.332 µM (active) in assay [7]. In addition, in assay [1], the compound was called inactive. For the same compound, the viability (% of control) in assay [3] is 1.77%. In assay [4], the viability, percent of control was determined as 1.9%. In addition, the Potency result in assay [6] was “inactive”.
With `O=C(O)c1ccc2c(c1)nc(Nc1cccc(Cl)c1)c1ccncc12`, the call in assay [1] was inactive. For the same compound, the Potency in assay [2] is 0.298 µM (active). Further, the viability, percent of control in assay [4] was found to be 32.2%. The Potency entry in assay [6] is “inactive”.
Take `CC(C)=CCCC(C)=CCCC(C)=CCSc1ccccc1C(=O)O`: the viability (% of control) in assay [3] worked out at 100%. In addition, the viability, percent of control in assay [4] amounted to 85.3%. For the same compound, the Potency entry in assay [7] and in assay [6] was “inactive” in each case.
Regarding `Cn1c(=O)n(-c2ccc(C(C)(C)C#N)cc2)c2c3cc(-c4cnc5ccccc5c4)ccc3ncc21`, the compound was called inactive in assay [1]. For the same compound, in assay [2], the Potency result was “inactive”. The viability, percent of control in assay [4] amounted to 38.2%. Besides, the Potency in assay [7] was 20.9 µM (active).
In the case of `CC(=O)OCC(=O)[C@@]1(O)[C@H](C)C[C@H]2[C@@H]3C=C(C)C4=Cc5c(cnn5-c5ccccc5)C[C@]4(C)[C@@H]3[C@@H](O)C[C@@]21C`, in assay [1], the compound was called inactive. Moreover, in assay [4], the viability, percent of control was 2.93%. Also, in assay [7], the Potency is 20.9 µM (active). Moreover, the Potency result in assay [6] is “inactive”.
As to `COc1cc2c(Oc3ccc4[nH]c(C)cc4c3F)ncnc2cc1OCCCN1CCCC1`, the call in assay [1] was inactive. Also, in assay [4], the viability, percent of control was determined as 1.27%.
In the case of `Cc1cnc(Nc2ccc(F)cc2Cl)nc1-c1c[nH]c(C(=O)N[C@H](CO)c2cccc(Cl)c2)c1`, in assay [1], the result was inactive. Besides, the viability (% of control) in assay [3] is -0.93%. Besides, the viability, percent of control in assay [4] was determined as 0.107%.
Consider `CC(C)(C)c1cc(NC(=O)Nc2ccc(-c3cn4c(n3)sc3cc(OCCN5CCOCC5)ccc34)cc2)no1`, for which the result in assay [1] was inactive. For the same compound, in assay [2], the Potency is 13.3 µM (active). Also, in assay [3], the viability (% of control) came to 41.9%. Besides, the viability, percent of control in assay [4] is 30.7%. In addition, the Potency result in assay [7] and in assay [6] was “inactive” throughout.
Consider `O=C(C=Cc1cccc(S(=O)(=O)Nc2ccccc2)c1)NO`, for which the outcome in assay [1] was inactive. In addition, the viability, percent of control in assay [4] amounted to 2.01%. Moreover, in assay [7], the Potency is 0.935 µM (active). Moreover, the Potency result in assay [6] was “inactive”.
`O=c1[nH]nc(Sc2ncc([N+](=O)[O-])s2)n1-c1ccc2c(c1)OCCO2`: the compound was classed as inactive in assay [1]. For the same compound, the Potency in assay [2] was 23.7 µM (active). In assay [4], the viability, percent of control was -0.138%. Also, the Potency result in assay [7] and in assay [6] was “inactive” in each case.
